The values that follow come from PubChem BioAssay.

Assay [1] is described as follows: antimalarial activity against Dd2 strain (AID 2302;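 active = growth inhibition above 50% at the single 2 µM test dose, taken to imply half-maximal potency below 2 µM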;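 note: 0% = DMSO untreated growth and 100% = chloroquine plus artemisinin killed control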). As to conditions: P. falciparum Dd2 in RBCs, LDH growth readout, 72 h; at 2 µM; active compounds read high.
Assay [2] is described as follows: HepG2 cytotoxicity, primary screen, cytotoxicity control for P. falciparum antimalarial project, cell-based, ATP luminescence (AID 2303;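 active = inhibition above 50%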;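 note: 0% = DMSO wells and 100% = digitonin-killed cells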). As to conditions: HepG2 viability, 24-48 h, at 10 µM, active compounds read high.
Assay [3] concerns the target L-lactate dehydrogenase (Plasmodium falciparum (isolate CDC / Honduras)) (UniProt Q27743). In words: PfLDH activity inhibition – cell lysate, 3D7 strain, counter-screen for P. falciparum growth inhibition project (AID 2304).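 Note: 0% = vehicle and 100% = reference inhibitor.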 As to conditions: P. falciparum 3D7 crude extract, LDH APAD/NBT absorbance; at 2 µM; active compounds read high. For orientation: Counterscreens check selectivity or assay interference.

Assay [4] in a line: inhibition of 3D7 malaria parasite growth – strain 3D7 (AID 2306).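 Note: 0% = DMSO wells and 100% = chloroquine plus artemisinin control wells.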 As to conditions: P. falciparum 3D7 erythrocytic growth, LDH absorbance, 72 h; at 2 µM; active compounds read high.
Assay [5] addresses Calcium-dependent protein kinase 1 (Plasmodium falciparum (isolate 3D7)) (UniProt P62344). In words: PfCDPK1 kinase inhibitors, biochemical, TCAMS library (AID 1159585; cut-off not given, nearly all actives have IC50 up to about 0.98 µM;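 note: inhibitors leave more ATP so luminescence rises with inhibition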). As to conditions: recombinant PfCDPK1, Kinase-Glo ATP depletion luminescence.
Assay [6] addresses Plasmodium falciparum protein kinase 6 (PK6, PF3D7_1337100) (UniProt Q8IDW1). In words: PfPK6 kinase inhibitors, biochemical, TCAMS library (AID 1159586). The note with it: recombinant PfPK6, Kinase-Glo ATP depletion luminescence.
Assay [7] has as its target Protein kinase 7 (PK7), Plasmodium falciparum 3D7 (PF3D7_0213400) (UniProt Q7YTF7). In words: inhibition of Plasmodium PK7 catalytic activity – biochemical, TCAMS antimalarial set, Kinase-Glo luminescence (AID 1159587). As to conditions: recombinant PfPK7, Kinase-Glo ATP depletion luminescence. A general note: Kinase-Glo measures the ATP left after a reaction by luminescence.

Assay [8] concerns the target Calcium-dependent protein kinase 4 (Plasmodium falciparum (isolate 3D7)) (UniProt Q8IBS5). In words: PfCDPK4 kinase inhibitors, biochemical, TCAMS library (AID 1159588; cut-off not given, nearly all actives have IC50 up to about 0.91 µM). As to conditions: recombinant PfCDPK4, Kinase-Glo ATP depletion luminescence.

Structures are written as SMILES. A number with no mark means an inactive call. For some assays here: Entries with a potency or affinity are not part of this list. Active and inactive are the calls of the source. Unless noted, the rule behind the calls is not given here.

The inhibition is the relative decrease from the control value, in per cent.

Chain of Calcium-dependent protein kinase 4 (Plasmodium falciparum (isolate 3D7)) (Q8IBS5 whole entry, looked up): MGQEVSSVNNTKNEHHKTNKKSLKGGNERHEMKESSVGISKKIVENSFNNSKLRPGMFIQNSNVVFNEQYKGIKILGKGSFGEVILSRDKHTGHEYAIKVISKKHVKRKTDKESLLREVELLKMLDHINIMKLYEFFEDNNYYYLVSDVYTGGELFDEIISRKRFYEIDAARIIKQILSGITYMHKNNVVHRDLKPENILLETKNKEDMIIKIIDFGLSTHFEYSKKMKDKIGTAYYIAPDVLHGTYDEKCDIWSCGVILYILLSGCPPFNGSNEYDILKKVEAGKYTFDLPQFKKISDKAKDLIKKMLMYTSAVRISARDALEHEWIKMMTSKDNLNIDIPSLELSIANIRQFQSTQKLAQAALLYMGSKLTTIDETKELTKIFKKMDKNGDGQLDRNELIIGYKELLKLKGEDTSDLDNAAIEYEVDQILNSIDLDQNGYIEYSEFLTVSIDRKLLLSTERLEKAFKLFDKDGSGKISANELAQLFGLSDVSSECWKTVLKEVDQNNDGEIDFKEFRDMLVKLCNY
Chain of Plasmodium falciparum protein kinase 6 (PK6, PF3D7_1337100) (Q8IDW1 1-305): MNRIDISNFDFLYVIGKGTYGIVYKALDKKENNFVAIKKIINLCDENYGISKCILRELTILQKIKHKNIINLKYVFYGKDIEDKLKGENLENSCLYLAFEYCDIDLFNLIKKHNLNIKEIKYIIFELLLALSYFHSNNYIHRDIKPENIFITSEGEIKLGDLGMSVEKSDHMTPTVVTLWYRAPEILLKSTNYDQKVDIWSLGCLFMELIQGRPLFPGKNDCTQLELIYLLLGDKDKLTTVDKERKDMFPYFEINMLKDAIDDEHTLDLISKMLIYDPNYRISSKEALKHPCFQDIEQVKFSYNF
Chain of Protein kinase 7 (PK7), Plasmodium falciparum 3D7 (PF3D7_0213400) (Q7YTF7 1-343): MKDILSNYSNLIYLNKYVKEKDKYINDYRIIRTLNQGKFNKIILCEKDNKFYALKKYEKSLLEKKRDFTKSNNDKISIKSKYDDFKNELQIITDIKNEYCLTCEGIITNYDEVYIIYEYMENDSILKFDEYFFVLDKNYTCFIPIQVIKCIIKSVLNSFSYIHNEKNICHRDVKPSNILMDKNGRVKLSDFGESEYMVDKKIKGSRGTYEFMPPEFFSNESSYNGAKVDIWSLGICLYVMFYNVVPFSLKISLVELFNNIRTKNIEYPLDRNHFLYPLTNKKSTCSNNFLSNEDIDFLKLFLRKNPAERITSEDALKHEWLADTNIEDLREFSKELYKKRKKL
Chain of L-lactate dehydrogenase (Plasmodium falciparum (isolate CDC / Honduras)) (Q27743 whole entry, looked up): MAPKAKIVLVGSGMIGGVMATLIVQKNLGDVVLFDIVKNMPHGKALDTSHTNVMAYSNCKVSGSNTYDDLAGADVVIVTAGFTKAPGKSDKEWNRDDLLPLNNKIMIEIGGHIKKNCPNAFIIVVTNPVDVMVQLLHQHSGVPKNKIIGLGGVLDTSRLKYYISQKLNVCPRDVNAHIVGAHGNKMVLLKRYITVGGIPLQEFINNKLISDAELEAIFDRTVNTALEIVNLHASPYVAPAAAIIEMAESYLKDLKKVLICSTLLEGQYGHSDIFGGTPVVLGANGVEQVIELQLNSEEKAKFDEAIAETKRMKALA
Chain of Calcium-dependent protein kinase 1 (Plasmodium falciparum (isolate 3D7)) (P62344 whole entry, looked up): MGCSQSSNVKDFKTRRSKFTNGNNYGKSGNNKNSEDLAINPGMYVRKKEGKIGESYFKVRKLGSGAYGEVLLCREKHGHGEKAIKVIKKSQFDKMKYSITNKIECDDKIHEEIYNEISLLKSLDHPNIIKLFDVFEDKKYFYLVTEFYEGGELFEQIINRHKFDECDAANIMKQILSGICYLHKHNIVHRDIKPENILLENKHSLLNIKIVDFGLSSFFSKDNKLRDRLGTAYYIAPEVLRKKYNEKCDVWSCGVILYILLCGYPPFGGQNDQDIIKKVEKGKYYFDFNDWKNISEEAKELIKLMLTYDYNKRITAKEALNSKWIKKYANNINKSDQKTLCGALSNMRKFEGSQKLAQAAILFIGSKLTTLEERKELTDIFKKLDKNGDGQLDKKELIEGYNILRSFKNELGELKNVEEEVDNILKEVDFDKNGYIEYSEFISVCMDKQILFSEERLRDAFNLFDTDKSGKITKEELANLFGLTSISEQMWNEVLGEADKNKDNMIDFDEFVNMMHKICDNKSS

As to `C=CCN1C(=O)c2[nH]nc(-c3cc(C)c(C)cc3O)c2C1c1cccc(Br)c1` (configuration not stated), the figures for the growth inhibition in assay [1] and in assay [4] were 82% (active) and 90% (active), respectively. The figures for the inhibition in assay [2] and in assay [3] were -14% and -3%, respectively. The result in assay [5], in assay [6], in assay [7] and in assay [8] was inactive.

Turning to `c1ccc(-c2ccc(-c3csc(Nc4ccncc4)n3)cc2)cc1`, the growth inhibition is 97% (active) in assay [1] and 101% (active) in assay [4]. The figures for the inhibition in assay [2] and in assay [3] were 30% and 3%, respectively. The outcome in assay [5], in assay [6], in assay [7] and in assay [8] was inactive.

Turning to `CC(C)n1nc(C(=O)N2CCN(c3ccccc3)CC2)c2ccccc2c1=O`, the growth inhibition was 3% in assay [1] and 96% (active) in assay [4]. The values for the inhibition in assay [2] and in assay [3] were 34% and 0%, respectively. In addition, the outcome in assay [5], in assay [6], in assay [7] and in assay [8] was inactive.

Take `COc1ccc2c(c1)[nH]c1c(/C=C/c3ccc([N+](=O)[O-])cc3)nccc12`: the growth inhibition in assay [1] was 63% (active); in assay [4], 100% (active). Further, the inhibition in assay [2] was 4%; in assay [3], 3%. The outcome in assay [5], in assay [6], in assay [7] and in assay [8] was inactive.

`CCc1cn2c3c(cc(C(=O)N[C@@H](Cc4ccccc4)[C@H](O)CNC(C)C)cc13)N(C)S(=O)(=O)C2`: the growth inhibition in assay [1] and in assay [4] was 98% (active) in each case. Further, the inhibition in assay [2] was 16%; in assay [3], 8%. Besides, the result in assay [5], in assay [6], in assay [7] and in assay [8] was inactive.

On to `Cc1nn(-c2ccccc2)c2sc(C(=O)N(CCCN(C)C)c3nc(-c4ccccc4)cs3)cc12`, for which the growth inhibition in assay [1] is 36%; in assay [4], 95% (active). Besides, the inhibition in assay [2] is 99% (active); in assay [3] it was -2%. The result in assay [5], in assay [6], in assay [7] and in assay [8] was inactive.

Turning to `C=CCC(C)n1ncc2c3c(N)nc(N)nc3ccc21` (configuration not stated), the growth inhibition is 95% (active) in assay [1] and 93% (active) in assay [4]. Further, the values for the inhibition in assay [2] and in assay [3] were 66% (active) and -3%, respectively. Also, the outcome in assay [5], in assay [6], in assay [7] and in assay [8] was inactive.

For the compound `COc1ccc2c(c1)c(C1CCN(CCCCNC(=O)c3ccc(-c4ccc(C(F)(F)F)cc4)cc3)CC1)cn2C(C)C`, the results for the growth inhibition in assay [1] and in assay [4] were 21% and 99% (active), respectively. In addition, the inhibition was 26% in assay [2] and 0% in assay [3]. The outcome in assay [5], in assay [6], in assay [7] and in assay [8] was inactive.

As to `COc1ccc(CN(C)CCCc2ccc(NC(=O)Cc3ccc4nc(-c5ccccc5)ccc4c3)cc2)cc1OC`, the growth inhibition in assay [1] was -2%; in assay [4], 98% (active). Besides, the inhibition in assay [2] is 10%; in assay [3] it was -3%. Besides, the result in assay [5], in assay [6], in assay [7] and in assay [8] was inactive.

As for `CCCC(C)NC(=O)[C@H]1CNCCN1C(=O)CCCc1ccccc1` (some centres not stated), the results for the growth inhibition in assay [1] and in assay [4] were 98% (active) and 96% (active), respectively. Besides, the inhibition in assay [2] is 47%; in assay [3] it was 4%. In addition, the result in assay [5], in assay [6], in assay [7] and in assay [8] was inactive.

As to `c1cc(CN2CCN(c3ccncc3)CC2)cc(-c2cccc(-c3nc4ccccc4[nH]3)c2)c1`, the growth inhibition is 98% (active) in assay [1] and 102% (active) in assay [4]. Moreover, the inhibition is 35% in assay [2] and 3% in assay [3]. Further, the outcome in assay [5], in assay [6], in assay [7] and in assay [8] was inactive.

In the case of `COc1ccc(Cn2c(Nc3cccc(C(F)(F)F)c3)nc3cc(C(=O)NCCN4CCCC4)ccc32)cc1Cl`, the growth inhibition in assay [1] was 54% (active); in assay [4], 97% (active). The inhibition in assay [2] is 11%; in assay [3] it was 2%. In addition, the outcome in assay [5], in assay [6], in assay [7] and in assay [8] was inactive.

On to `CCOC(=O)N1CCN(CCCNc2c3ccccc3nc3ccccc23)CC1`, for which the growth inhibition was 20% in assay [1] and 90% (active) in assay [4]. Moreover, the results for the inhibition in assay [2] and in assay [3] were 5% and 2%, respectively. The result in assay [5], in assay [6], in assay [7] and in assay [8] was inactive.

Regarding `Cc1ccc(N(CCC(=N)N)Cc2ccccc2)cc1`, the values for the growth inhibition in assay [1] and in assay [4] were 95% (active) and 96% (active), respectively. In addition, the results for the inhibition in assay [2] and in assay [3] were 6% and -3%, respectively. Besides, the result in assay [5], in assay [6], in assay [7] and in assay [8] was inactive.

In the case of `NOCCCOc1ccccc1`, the growth inhibition was -4% in assay [1] and 100% (active) in assay [4]. For the same compound, the figures for the inhibition in assay [2] and in assay [3] were 20% and -4%, respectively. Further, the result in assay [5], in assay [6], in assay [7] and in assay [8] was inactive.

In the case of `COc1cccc(C(=O)NCCc2cccc(Cl)c2)c1Oc1ccccc1`, the growth inhibition in assay [1] is 90% (active); in assay [4] it was 97% (active). For the same compound, the inhibition in assay [2] is 28%; in assay [3], -1%. In addition, the outcome in assay [5], in assay [6], in assay [7] and in assay [8] was inactive.

Turning to `COc1ccc2nccc(NC(=O)CNCc3ccc(-c4ccccc4)cc3)c2c1`, the growth inhibition is 35% in assay [1] and 101% (active) in assay [4]. The inhibition in assay [2] was 11%; in assay [3], -4%. For the same compound, the result in assay [5], in assay [6], in assay [7] and in assay [8] was inactive.

As to `C=C(C)CSc1nc2c(c(=O)n1Cc1ccco1)C1(CCCCC1)Cc1ccccc1-2`, the growth inhibition was 68% (active) in assay [1] and 97% (active) in assay [4]. Also, the values for the inhibition in assay [2] and in assay [3] were 2% and -9%, respectively. Further, the outcome in assay [5], in assay [6], in assay [7] and in assay [8] was inactive.

`NC(=O)c1cccc(C(=O)Nc2cccc(-c3cccc(-c4nc5ccccc5[nH]4)c3)c2)c1`: the growth inhibition is 78% (active) in assay [1] and 100% (active) in assay [4]. For the same compound, the inhibition in assay [2] was 32%; in assay [3], 2%. The outcome in assay [5], in assay [6], in assay [7] and in assay [8] was inactive.
